Measurements published in PubChem BioAssay (NCI).
Compounds without any hit were thinned out: in the full panel of roughly 79,000, 15% have a hit. Unmarked numbers belong to inactive results. Active and inactive are the calls of the source. Rule as the data show it: active = growth inhibition above about 70%; inactive = the rest.

Key:
[1] = NCI Yeast Anticancer Drug Screen. Data for the rad50 strain (AID 155);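 also: 0% = growth of vehicle-only cultures of the same strain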; conditions: S. cerevisiae rad50 strain growth inhibition, active compounds read high
Outline: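 Inhibition values express reduced yeast growth in compound-treated cultures relative to vehicle-treated controls.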

[2] = NCI Yeast Anticancer Drug Screen. Data for the mec2-1 strain (AID 157); conditions: S. cerevisiae mec2-1 strain, active compounds read high
Outline: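 Yeast mec2-1 mutant treated with compound. Readout: growth inhibition vs vehicle controls.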

[3] = NCI Yeast Anticancer Drug Screen. Data for the sgs1 mgt1 strain (AID 161);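 also: 0% = growth of cultures given vehicle only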; conditions: S. cerevisiae sgs1 mgt1 strain, active compounds read high
Outline: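 Mutant yeast exposed to compound; growth scored against vehicle-only wells.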

[4] = NCI Yeast Anticancer Drug Screen. Data for the cln2 rad14 strain (AID 165);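 also: 0% = growth equal to vehicle treated cultures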; conditions: S. cerevisiae cln2 rad14 strain, active compounds read high
Outline: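 cln2 rad14 yeast strain; compound exposure; growth inhibition read vs vehicle controls.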

[5] = NCI Yeast Anticancer Drug Screen. Data for the bub3 strain (AID 167); conditions: S. cerevisiae bub3 mutant strain, active compounds read high
Outline: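 Steps: expose the mutant yeast strain to compound; grow alongside vehicle-treated cultures; measure growth; express inhibition against the vehicle cultures.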

[6] = NCI Yeast Anticancer Drug Screen. Data for the mlh1 rad18 strain (AID 175); conditions: S. cerevisiae mlh1 rad18 strain growth inhibition, active compounds read high
Outline: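 Yeast w/ defined DNA-repair lesions; compound exposure; growth vs vehicle controls → % inhibition.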

[7] = at 5.0 µM (retest, dose inferred, filed as 0.5)
[8] = at 50.0 µM (retest, dose inferred, filed as 5.0)

Structure (SMILES)	growth inhibition [1, 7]	growth inhibition [1, 8]	growth inhibition ([1]; at 50.0 µM)	growth inhibition [2, 7]	growth inhibition [2, 8]	growth inhibition ([2]; at 50.0 µM)	growth inhibition [3, 7]	growth inhibition [3, 8]	growth inhibition ([3]; at 50.0 µM)	growth inhibition [4, 7]	growth inhibition [4, 8]	growth inhibition ([4]; at 50.0 µM)	growth inhibition [5, 7]	growth inhibition [5, 8]	growth inhibition ([5]; at 50.0 µM)	growth inhibition [6, 7]	growth inhibition [6, 8]	growth inhibition ([6]; at 50.0 µM)
Nc1n[nH]c(=O)c2cccnc12	-1%	-13%	0.7%	2%	-12%	-7.95%	-1%	-13%	-10.2%	5%	-13%	17%	1%	-4%	12.9%	2%	-14%	3.25%
COc1ccc(/C(Cl)=C(\c2ccc(OCCN(C)C)cc2)c2ccc(OC(=O)C(C)(C)C)cc2)cc1	23%	23%	91.8% (active)	17%	17%	92% (active)	18%	18%	92.3% (active)	10%	10%	60.4%	20%	20%	89.4% (active)	1%	1%	90% (active)
COC(=O)C1(C)CCCC2(C)C3CC(=O)C(C(C)C)=CC3(O)CCC12 (centres undefined)	7%	8%	10.7%	-1%	-3%	-3.25%	4%	-15%	3.1%	-75%	-27%	13.7%	5%	2%	0.8%	15%	19%	-5.95%
OC(CC(CC(O)(C(F)(F)F)C(F)(F)F)=NN=C(CC(O)(C(F)(F)F)C(F)(F)F)CC(O)(C(F)(F)F)C(F)(F)F)(C(F)(F)F)C(F)(F)F	41%	73% (active)	83.7% (active)	31%	92% (active)	84.3% (active)	32%	88% (active)	78.5% (active)	35%	72% (active)	72% (active)	37%	81% (active)	82.7% (active)	46%	93% (active)	67.6%
CS(=O)(=O)OCCN(CCOS(C)(=O)=O)c1ccc(C=Nc2ccc3ccccc3c2)cc1	12%	80% (active)	86.7% (active)	47%	55%	73.2% (active)	6%	45%	71.1% (active)	-2%	64%	37.7%	-3%	6%	10.3%	28%	90% (active)	95.3% (active)
CC(C)OC(=S)SSSC(=S)OC(C)C	6%	99% (active)	99.5% (active)	13%	99% (active)	99.5% (active)	9%	98% (active)	99.7% (active)	0%	97% (active)	68.2%	6%	99% (active)	99.7% (active)	9%	98% (active)	95.5% (active)
Cc1ccc(C(OS(=O)(=O)c2ccc(C)cc2)C(F)(F)F)cc1 (centres undefined)	-1%	-2%	62.6%	-11%	-1%	52.5%	-4%	-13%	72.9% (active)	3%	-2%	15.1%	0%	37%	1.7%	19%	2%	66.2%
CCC(C)(O)Cc1cnccn1 (centres undefined)	3%	1%	1.75%	0%	1%	-2.7%	2%	-3%	7.25%	-1%	-2%	14.8%	0%	1%	12.1%	-10%	2%	9.25%
Cc1noc(NS(=O)(=O)c2ccc(N=Nc3cc(N=Nc4ccc(S(=O)(=O)Nc5onc(C)c5C)cc4)c4c(NC(=O)C(Cl)Cl)cccc4c3O)cc2)c1C (tested in a mixture with another compound)	96% (active)	61%	73% (active)	97% (active)	57%	74.5% (active)	95% (active)	63%	75% (active)	96% (active)	65%	63.4%	95% (active)	56%	49.1%	88% (active)	43%	59.2%
N#CC(C(=O)C(=O)Nc1ccc(Cl)c(Cl)c1)c1c(Cl)cccc1Cl (centres undefined)	-1%	4%	25.9%	-2%	-10%	3.15%	-1%	-1%	2.95%	4%	-4%	43%	-1%	-1%	-3.2%	-2%	-5%	31.4%
O=C(O)CCC(=O)c1ccc2c(c1)CCCC2	-5%	-1%	71.7% (active)	-9%	19%	42.1%	-5%	0%	77.2% (active)	1%	25%	-24.1%	-16%	-48%	20.7%	0%	-6%	77.6% (active)
CN(NS(=O)(=O)c1cccc([N+](=O)[O-])c1)c1ccccc1	-2%	19%	98.7% (active)	9%	6%	98.2% (active)	-2%	6%	96.5% (active)	5%	16%	95.5% (active)	0%	39%	98.8% (active)	-10%	41%	98.8% (active)
O=C(Nc1ccccc1)c1cccc2ccccc12	2%	-8%	67.7%	4%	-1%	48%	6%	-4%	55.1%	1%	-6%	24.1%	-18%	0%	51%	-15%	7%	70.8% (active)
CC(=O)c1ccc2c(c1)CC1(C2)Cc2ccccc2C1=O (centres undefined)	-5%	-16%	-2.15%	-1%	0%	1.15%	11%	24%	7.8%	2%	-13%	-10.6%	25%	84% (active)	84.3% (active)	-4%	-9%	10%
Oc1ccc(O)c2c1N=NC21c2ccccc2Oc2ccccc21	5%	86% (active)	65.6%	7%	89% (active)	54%	6%	91% (active)	83% (active)	10%	84% (active)	86.5% (active)	5%	89% (active)	86.6% (active)	8%	95% (active)	90.8% (active)
N#Cc1c(-c2ccc(Cl)c(Cl)c2)c(-c2ccc(Cl)c(Cl)c2)nn(CC(=O)O)c1=O	-2%	98% (active)	38.1%	-2%	100% (active)	46.6%	2%	98% (active)	50.7%	-3%	99% (active)	14.3%	-3%	99% (active)	34.2%	0%	99% (active)	69.1%
C/C(=N\NC(=S)N1CCN(c2ccccc2)CC1)c1nccs1	28%	96% (active)	90.5% (active)	56%	98% (active)	91.8% (active)	33%	99% (active)	91.1% (active)	22%	98% (active)	90.9% (active)	63%	99% (active)	88.3% (active)	34%	97% (active)	89.8% (active)
O=C(O)c1cc2ccc(Cl)cc2c2c1C(=O)c1cc(Cl)ccc1-2	12%	50%	90.3% (active)	0%	33%	57.5%	-2%	35%	82.5% (active)	-3%	39%	77.3% (active)	-2%	33%	82% (active)	-4%	46%	84.5% (active)
